Laboratory results as given in the supplement of paper PMC10849652.
The full data set covers some 7,900 targets. This sample favours those with a hit. About 0.6% of all pairs of compound and target were hits.

Compound: Cc1nc(Nc2n[nH]c3c2CN(C(=O)N[C@H](CN(C)C)c2ccccc2)C3(C)C)c2sccc2n1
Assay: log2 fold change, soluble protein after heating vs DMSO (PISA); higher = thermal stabilisation; K562 cells, 10 uM, 30 min; active = over 0.2 and 3.5 SD of the protein, either way, in both replicates (recomputed)
Summary of the method: (§1)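 K562 cells at 2×10^6 cells/mL were treated with 10 μM compound for 30 min. Aliquots were heated for 3 min across 48°C-58°C, pooled, and extracted in PBS with 0.5% NP-40 at 4°C; soluble protein was the supernatant after 21,000xg for 90 min. Soluble protein was quantified by TMTpro 16plex LC-MS/MS with channel sums equalised, and reported as log2 fold change in thermal stability against DMSO controls, with values from duplicates.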

UniProt Q15833, sequence (Q15833 whole entry, looked up): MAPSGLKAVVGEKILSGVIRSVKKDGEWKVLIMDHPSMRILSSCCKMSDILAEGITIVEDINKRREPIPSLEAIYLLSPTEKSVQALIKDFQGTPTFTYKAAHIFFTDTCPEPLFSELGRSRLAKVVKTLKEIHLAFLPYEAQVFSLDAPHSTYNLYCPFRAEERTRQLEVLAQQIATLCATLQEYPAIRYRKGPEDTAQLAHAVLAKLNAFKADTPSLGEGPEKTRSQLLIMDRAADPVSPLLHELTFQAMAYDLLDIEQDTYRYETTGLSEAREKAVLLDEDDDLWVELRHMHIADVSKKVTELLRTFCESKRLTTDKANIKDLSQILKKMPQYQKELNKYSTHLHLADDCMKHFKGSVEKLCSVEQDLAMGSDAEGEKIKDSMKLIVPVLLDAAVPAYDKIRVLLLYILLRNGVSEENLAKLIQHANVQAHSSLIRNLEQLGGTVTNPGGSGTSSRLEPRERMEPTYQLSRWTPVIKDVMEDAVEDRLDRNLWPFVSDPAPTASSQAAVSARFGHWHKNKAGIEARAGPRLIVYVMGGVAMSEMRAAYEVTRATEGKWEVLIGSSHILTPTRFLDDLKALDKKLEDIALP
UniProt Q9H2K8, sequence (Q9H2K8 whole entry, looked up): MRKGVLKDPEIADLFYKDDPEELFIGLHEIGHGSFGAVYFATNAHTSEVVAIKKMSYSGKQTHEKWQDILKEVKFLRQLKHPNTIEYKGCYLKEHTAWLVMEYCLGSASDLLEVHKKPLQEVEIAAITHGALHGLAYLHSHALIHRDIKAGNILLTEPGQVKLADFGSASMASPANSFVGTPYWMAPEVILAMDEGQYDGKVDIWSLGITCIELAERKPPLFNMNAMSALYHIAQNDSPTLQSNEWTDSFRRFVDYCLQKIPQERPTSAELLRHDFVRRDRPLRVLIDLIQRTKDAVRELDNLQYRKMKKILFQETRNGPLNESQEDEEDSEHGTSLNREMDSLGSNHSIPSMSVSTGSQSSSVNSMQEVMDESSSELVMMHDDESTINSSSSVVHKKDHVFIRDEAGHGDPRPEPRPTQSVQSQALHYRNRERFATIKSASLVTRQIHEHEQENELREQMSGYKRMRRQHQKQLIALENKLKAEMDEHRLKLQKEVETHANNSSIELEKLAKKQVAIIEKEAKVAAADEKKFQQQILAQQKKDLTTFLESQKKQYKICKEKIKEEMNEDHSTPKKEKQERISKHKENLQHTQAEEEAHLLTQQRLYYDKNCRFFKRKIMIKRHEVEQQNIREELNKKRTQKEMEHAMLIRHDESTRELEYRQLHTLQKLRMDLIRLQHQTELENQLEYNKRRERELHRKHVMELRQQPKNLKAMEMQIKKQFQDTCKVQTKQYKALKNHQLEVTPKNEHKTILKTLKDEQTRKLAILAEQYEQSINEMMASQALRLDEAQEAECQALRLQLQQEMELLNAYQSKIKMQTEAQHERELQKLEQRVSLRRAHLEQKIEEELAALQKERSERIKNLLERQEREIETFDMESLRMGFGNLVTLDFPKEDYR
UniProt O15400, sequence (O15400 whole entry, looked up): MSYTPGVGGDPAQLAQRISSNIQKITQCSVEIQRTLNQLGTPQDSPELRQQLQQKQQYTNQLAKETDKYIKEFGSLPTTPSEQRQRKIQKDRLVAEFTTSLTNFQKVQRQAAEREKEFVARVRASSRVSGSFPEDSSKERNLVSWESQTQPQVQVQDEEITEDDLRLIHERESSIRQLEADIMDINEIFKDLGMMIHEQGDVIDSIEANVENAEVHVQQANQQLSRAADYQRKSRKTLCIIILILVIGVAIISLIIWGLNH
UniProt O95359, sequence (O95359 whole entry, looked up): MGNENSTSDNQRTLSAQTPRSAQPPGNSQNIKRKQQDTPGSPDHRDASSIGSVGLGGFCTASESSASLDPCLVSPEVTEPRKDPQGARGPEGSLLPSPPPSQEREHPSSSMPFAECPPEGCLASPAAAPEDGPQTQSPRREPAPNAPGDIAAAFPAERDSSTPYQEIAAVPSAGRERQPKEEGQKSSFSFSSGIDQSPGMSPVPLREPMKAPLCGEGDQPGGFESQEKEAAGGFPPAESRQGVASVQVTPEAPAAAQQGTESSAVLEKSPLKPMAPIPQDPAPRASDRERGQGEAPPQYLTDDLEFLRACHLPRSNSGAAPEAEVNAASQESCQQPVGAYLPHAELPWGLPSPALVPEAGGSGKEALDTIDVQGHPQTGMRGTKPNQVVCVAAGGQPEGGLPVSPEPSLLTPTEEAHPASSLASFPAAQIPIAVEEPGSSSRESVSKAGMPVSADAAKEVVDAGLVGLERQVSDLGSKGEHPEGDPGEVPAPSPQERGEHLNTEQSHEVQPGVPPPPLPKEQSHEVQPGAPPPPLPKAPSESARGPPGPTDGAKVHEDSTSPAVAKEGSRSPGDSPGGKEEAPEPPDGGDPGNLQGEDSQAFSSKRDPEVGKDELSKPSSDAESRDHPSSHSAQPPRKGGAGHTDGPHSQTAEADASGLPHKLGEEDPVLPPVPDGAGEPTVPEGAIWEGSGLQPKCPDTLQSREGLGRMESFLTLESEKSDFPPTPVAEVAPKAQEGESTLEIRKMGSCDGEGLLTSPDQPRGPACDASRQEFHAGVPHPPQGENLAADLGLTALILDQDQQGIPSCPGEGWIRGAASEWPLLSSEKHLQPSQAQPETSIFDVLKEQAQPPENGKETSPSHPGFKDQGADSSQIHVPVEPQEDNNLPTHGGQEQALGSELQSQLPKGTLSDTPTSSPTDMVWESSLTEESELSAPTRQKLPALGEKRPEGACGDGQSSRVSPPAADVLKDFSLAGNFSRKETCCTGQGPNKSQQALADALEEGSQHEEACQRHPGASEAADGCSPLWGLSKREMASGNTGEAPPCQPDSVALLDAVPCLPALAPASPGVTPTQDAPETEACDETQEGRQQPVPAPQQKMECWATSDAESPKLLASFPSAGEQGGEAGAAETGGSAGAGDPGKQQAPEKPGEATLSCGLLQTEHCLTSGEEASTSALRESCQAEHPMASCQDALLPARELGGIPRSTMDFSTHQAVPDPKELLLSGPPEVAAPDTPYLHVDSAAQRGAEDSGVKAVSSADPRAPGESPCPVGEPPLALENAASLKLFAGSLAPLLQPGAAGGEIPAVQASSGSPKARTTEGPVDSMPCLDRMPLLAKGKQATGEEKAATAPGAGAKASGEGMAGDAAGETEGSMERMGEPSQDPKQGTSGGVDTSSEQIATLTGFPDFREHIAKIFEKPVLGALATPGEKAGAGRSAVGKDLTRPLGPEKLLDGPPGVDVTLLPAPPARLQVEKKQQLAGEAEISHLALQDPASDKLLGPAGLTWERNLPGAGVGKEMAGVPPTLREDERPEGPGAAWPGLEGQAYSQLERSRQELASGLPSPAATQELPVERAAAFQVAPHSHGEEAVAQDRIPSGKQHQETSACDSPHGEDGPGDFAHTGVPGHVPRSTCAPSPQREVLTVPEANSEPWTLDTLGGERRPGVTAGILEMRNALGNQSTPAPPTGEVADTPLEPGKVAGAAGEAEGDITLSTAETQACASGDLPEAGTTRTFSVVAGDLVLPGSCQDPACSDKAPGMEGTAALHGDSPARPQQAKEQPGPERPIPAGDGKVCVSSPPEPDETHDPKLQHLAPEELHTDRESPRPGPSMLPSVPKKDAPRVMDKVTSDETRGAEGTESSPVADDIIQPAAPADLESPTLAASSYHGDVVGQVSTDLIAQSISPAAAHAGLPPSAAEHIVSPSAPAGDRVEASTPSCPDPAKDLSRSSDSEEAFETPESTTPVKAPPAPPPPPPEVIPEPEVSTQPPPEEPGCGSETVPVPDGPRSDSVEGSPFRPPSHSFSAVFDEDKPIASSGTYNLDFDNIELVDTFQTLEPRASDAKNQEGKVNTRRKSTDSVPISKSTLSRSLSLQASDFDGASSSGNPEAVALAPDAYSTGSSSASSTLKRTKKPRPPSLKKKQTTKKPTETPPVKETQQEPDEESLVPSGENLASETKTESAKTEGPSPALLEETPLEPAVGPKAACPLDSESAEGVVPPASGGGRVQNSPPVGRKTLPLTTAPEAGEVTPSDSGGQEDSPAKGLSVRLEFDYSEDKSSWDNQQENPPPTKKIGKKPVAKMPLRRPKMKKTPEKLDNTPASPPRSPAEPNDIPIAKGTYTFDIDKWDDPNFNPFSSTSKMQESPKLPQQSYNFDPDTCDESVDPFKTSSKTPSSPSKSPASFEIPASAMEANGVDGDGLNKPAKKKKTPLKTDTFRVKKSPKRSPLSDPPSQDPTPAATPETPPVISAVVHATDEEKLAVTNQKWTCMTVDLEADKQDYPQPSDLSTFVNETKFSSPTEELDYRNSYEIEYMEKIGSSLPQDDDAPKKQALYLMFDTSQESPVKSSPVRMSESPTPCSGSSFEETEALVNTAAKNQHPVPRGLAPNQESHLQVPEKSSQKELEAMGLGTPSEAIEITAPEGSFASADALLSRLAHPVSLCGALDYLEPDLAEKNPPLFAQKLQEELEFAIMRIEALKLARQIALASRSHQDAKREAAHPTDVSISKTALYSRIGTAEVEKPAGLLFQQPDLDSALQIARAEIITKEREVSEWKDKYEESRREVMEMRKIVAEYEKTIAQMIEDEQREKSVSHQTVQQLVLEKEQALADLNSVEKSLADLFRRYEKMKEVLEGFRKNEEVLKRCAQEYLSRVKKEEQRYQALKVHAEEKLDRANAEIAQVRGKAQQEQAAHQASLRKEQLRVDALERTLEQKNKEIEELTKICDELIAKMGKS
UniProt P30626, sequence (P30626 whole entry, looked up): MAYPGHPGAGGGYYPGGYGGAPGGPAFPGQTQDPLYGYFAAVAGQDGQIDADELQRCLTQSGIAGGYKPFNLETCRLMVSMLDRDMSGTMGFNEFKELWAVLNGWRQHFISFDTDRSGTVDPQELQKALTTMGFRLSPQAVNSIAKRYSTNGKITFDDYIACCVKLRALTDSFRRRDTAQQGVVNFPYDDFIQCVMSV
UniProt Q9BYN0, sequence (Q9BYN0 whole entry, looked up): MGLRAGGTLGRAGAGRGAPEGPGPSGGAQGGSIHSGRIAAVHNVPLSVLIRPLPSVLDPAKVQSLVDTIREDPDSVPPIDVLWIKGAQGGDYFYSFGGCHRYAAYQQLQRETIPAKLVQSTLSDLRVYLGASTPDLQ

log2 fold change, active:
SRSF6 (UniProt Q13247) -0.813

log2 fold change, inactive:
SYNE2 isoform 2 (UniProt Q8WXH0) 0.006, SPAG9 (UniProt O60271) -0.074, SRFBP1 (UniProt Q8NEF9) -0.031, SMC5 (UniProt Q8IY18) -0.095, SLC38A7 (UniProt Q9NVC3) -0.023, SLC30A10 (UniProt Q6XR72) -0.061, TK1 (UniProt K7ERV3) -0.018, SMCHD1 (UniProt A6NHR9) -0.011, SLC44A2 isoform 2 (UniProt Q8IWA5) 0.008, SYNE1 (UniProt Q8NF91) -0.281, TENT5C (UniProt Q5VWP2) 0.02, SRCAP (UniProt Q6ZRS2) 0.152, TBC1D20 isoform 3 (UniProt Q96BZ9) -0.023, STK11IP (UniProt Q8N1F8) 0.058, SMAD2 (UniProt Q15796) -0.123, STXBP2 isoform 3 (UniProt Q15833) -0.147, SPIRE1 (UniProt Q08AE8) 0.063, TGFBR1 isoform 2 (UniProt P36897) -0.018, STK38L (UniProt Q9Y2H1) -0.238, STARD3 (UniProt Q14849) 0.218, SRC isoform 2 (UniProt P12931) -0.499, TEX30 (UniProt Q5JUR7) -0.095, TFAM (UniProt Q00059) 0.023, SLC39A11 (UniProt Q8N1S5) 0.001, TM9SF4 (UniProt Q92544) 0.012, SLC25A38 (UniProt Q96DW6) 0.023, SSBP4 (UniProt Q9BWG4) 0.014, TAOK3 (UniProt Q9H2K8) 0.03, SRI (UniProt P30626) 0.001, SNX15 (UniProt Q9NRS6) -0.17, SRXN1 (UniProt Q9BYN0) -0.088, STX7 (UniProt O15400) 0.013, TATDN2 (UniProt Q93075) -0.217, TACC2 (UniProt O95359) 0.073, SOAT1 (UniProt P35610) -0.001, SP1 (UniProt P08047) -0.003

Compound: Cc1nc(Nc2ncc(C(=O)Nc3c(C)cccc3Cl)s2)cc(N2CCN(CCO)CC2)n1 [dasatinib]
Assay: as above
Summary of the method: as §1

log2 fold change, inactive:
SYNE2 isoform 2 (UniProt Q8WXH0) -0.019, SPAG9 (UniProt O60271) -0.076, SRFBP1 (UniProt Q8NEF9) 0.095, SMC5 (UniProt Q8IY18) 0.05, SLC30A10 (UniProt Q6XR72) 0.016, TK1 (UniProt K7ERV3) 0.018, SMCHD1 (UniProt A6NHR9) -0.319, SLC44A2 isoform 2 (UniProt Q8IWA5) 0.064, SYNE1 (UniProt Q8NF91) -0.074, TENT5C (UniProt Q5VWP2) -0.122, SRCAP (UniProt Q6ZRS2) -0.038, STK11IP (UniProt Q8N1F8) -0.19, SMAD2 (UniProt Q15796) -0.13, STXBP2 isoform 3 (UniProt Q15833) -0.131, STK38L (UniProt Q9Y2H1) -0.012, STARD3 (UniProt Q14849) 0.284, SRSF6 (UniProt Q13247) 0.079, TEX30 (UniProt Q5JUR7) -0.2, TFAM (UniProt Q00059) 0.077, SLC39A11 (UniProt Q8N1S5) 0.058, TM9SF4 (UniProt Q92544) 0.127, SLC25A38 (UniProt Q96DW6) 0.143, SSBP4 (UniProt Q9BWG4) -0.021, TAOK3 (UniProt Q9H2K8) -0.048, SRI (UniProt P30626) 0.04, SNX15 (UniProt Q9NRS6) 0.206, STX7 (UniProt O15400) 0.03, SMARCA4 (UniProt P51532) 0.118, TATDN2 (UniProt Q93075) -0.042, TACC2 (UniProt O95359) 0.059, SOAT1 (UniProt P35610) 0.257, SP1 (UniProt P08047) -0.005
